{"source": "PubChem BioAssay AID1903", "about": "(Southern Research Specialized Biocontainment Screening …, 2009)", "note": "The whole screen tested about 310,000 compounds, of which about 1,200 (0.39%) were called active. How the calls were made is not given here. These entries were drawn from the full list. Results with a measured potency or affinity are listed apart."}
{"target": "Large T antigen (Simian virus 40) (UniProt P03070)", "sequence (P03070 whole entry, looked up)": "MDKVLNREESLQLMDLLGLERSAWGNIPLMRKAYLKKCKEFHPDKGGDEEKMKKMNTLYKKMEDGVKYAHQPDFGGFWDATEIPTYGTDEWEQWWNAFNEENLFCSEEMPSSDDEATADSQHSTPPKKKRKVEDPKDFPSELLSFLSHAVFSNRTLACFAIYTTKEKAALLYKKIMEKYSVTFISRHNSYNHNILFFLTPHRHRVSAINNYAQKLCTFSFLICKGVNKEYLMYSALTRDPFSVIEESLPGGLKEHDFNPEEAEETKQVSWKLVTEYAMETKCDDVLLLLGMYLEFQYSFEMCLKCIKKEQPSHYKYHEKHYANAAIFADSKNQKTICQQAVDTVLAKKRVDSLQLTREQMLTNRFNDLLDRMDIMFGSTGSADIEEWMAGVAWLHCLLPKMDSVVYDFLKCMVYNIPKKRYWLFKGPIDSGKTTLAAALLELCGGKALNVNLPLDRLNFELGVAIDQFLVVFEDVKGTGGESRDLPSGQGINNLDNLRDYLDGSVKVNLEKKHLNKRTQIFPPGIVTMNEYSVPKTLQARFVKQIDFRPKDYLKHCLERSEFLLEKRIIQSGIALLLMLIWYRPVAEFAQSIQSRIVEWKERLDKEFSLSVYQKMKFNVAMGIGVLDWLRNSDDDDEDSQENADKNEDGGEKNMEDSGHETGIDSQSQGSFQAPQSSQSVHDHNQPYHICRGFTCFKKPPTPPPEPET", "assay": "TAg ATPase/helicase activity blockers – biochemical (AID 1903)", "settings": "SV40 large T antigen ATPase/helicase inhibition assay; at 20 µM; active compounds read high"}
{"smiles": "COc1cccc(/C=N/NC(=O)C(=O)N2CCCCCC2)c1O", "inhibition": "28.6% (inactive)"}
{"smiles": "CCCc1cc(=O)[nH]c(N/N=C/C=C\\c2ccccc2)n1", "inhibition": "6.47% (inactive)"}
{"smiles": "O=C(N/N=C\\c1c[nH]c2ccccc12)c1ccc(O)cc1", "inhibition": "18% (inactive)"}
{"smiles": "O=C(N/N=C/c1c[nH]c2ccccc12)c1cccc(O)c1", "inhibition": "16% (inactive)"}
{"smiles": "Cc1cc(N/N=C/c2c[nH]c3ccccc23)c2ccccc2n1", "inhibition": "5.53% (inactive)"}
{"smiles": "Cc1cc(C)nc(N/N=C/c2c[nH]c3ccccc23)n1", "inhibition": "33.8% (inactive)"}
{"smiles": "Cc1cc(C)c(COCc2cc(/C=N/O)c(C)cc2C)cc1/C=N/O", "inhibition": "-0.28% (inactive)"}
{"smiles": "C=CCN1C(=O)C(Cc2ccccc2)SC1=Nc1ccc(C(=O)O)cc1", "note": "(centres undefined)", "inhibition": "25.5% (inactive)"}
{"smiles": "C/C(=N\\NC(=O)c1ccc(N)cc1)C1CC1", "inhibition": "9.62% (inactive)"}
{"smiles": "CCN1CCN(C(=O)Cn2ncc3c([nH]c4ccc(C)cc43)c2=O)CC1", "inhibition": "9.03% (inactive)"}
{"smiles": "Cc1cccc(NC(=S)NCc2ccc3c(c2)cc(C)n3C)c1C", "inhibition": "5.14% (inactive)"}
{"smiles": "Cc1ccnc(SCc2cc(=O)c(OC(=O)c3ccc(S(=O)(=O)N(C)C)cc3)co2)n1", "inhibition": "15.9% (inactive)"}
{"smiles": "Cc1cc(C)nc(SCc2cc(=O)c(OC(=O)c3ccc(Cl)c([N+](=O)[O-])c3)co2)n1", "inhibition": "9.56% (inactive)"}
{"smiles": "Cc1ccnc(SCc2cc(=O)c(OC(=O)c3ccc(S(=O)(=O)N4CCCC4)cc3)co2)n1", "inhibition": "48.9% (inactive)"}
{"smiles": "Cc1cc(C)nc(SCc2cc(=O)c(OC(=O)c3ccc(S(=O)(=O)N(C)C)cc3)co2)n1", "inhibition": "22.4% (inactive)"}
{"smiles": "Cc1ccc(NC(=O)CN(C)C(=O)C2COc3ccccc3O2)cc1", "note": "(centres undefined)", "inhibition": "6.98% (inactive)"}
{"smiles": "Cc1ccc(S(=O)(=O)NC2=NCN(CC(=O)O)CN2)cc1", "inhibition": "7.75% (inactive)"}
{"smiles": "CC(=O)n1cc([C@H]2C=C(C(=O)N3CCN(Cc4ccc5c(c4)OCO5)CC3)O[C@@H](OCCCCO)C2)c2ccccc21", "inhibition": "21.8% (inactive)"}
{"smiles": "CCOc1ccc(CNS(=O)(=O)c2ccc3c(c2)CC(=O)N3C)cc1", "inhibition": "11.9% (inactive)"}
{"smiles": "CCOc1ccc(Oc2nc(Nc3ccc(C)cc3)nc(N(C)C)n2)nn1", "inhibition": "-0.33% (inactive)"}
{"smiles": "COc1ccc(-n2ncc3c(=O)n(CC(=O)Nc4ccc(S(=O)(=O)N5CCOCC5)cc4)cnc32)cc1", "inhibition": "5.14% (inactive)"}
{"smiles": "COC(=O)[C@@H](N)Cc1ccc(O)c(O)c1", "inhibition": "10% (inactive)"}
{"smiles": "COC(=O)C(N)Cc1ccc(O)c(O)c1", "note": "(centres undefined)", "inhibition": "20.9% (inactive)"}
{"smiles": "COC(=O)c1ccc(NC(=O)COc2cccc3c2OC(C)(C)C3)cc1", "inhibition": "-1.91% (inactive)"}
{"smiles": "CC(=O)Nc1sc(N/N=C\\c2cccc(Cl)c2)nc1-c1cccs1", "inhibition": "18.8% (inactive)"}
{"smiles": "CC(=O)Nc1sc(N/N=C\\c2ccccc2Cl)nc1-c1cccs1", "inhibition": "34.5% (inactive)"}
{"smiles": "CC(=O)Nc1sc(N/N=C\\c2ccccc2F)nc1-c1cccs1", "inhibition": "9.59% (inactive)"}
{"smiles": "COc1cc(/C=N\\Nc2nc(-c3ccc(C)cc3)c(NC(C)=O)s2)ccc1O", "inhibition": "35.9% (inactive)"}
{"smiles": "CCOc1cc(/C=N\\Nc2nc(-c3ccc(C)cc3)c(NC(C)=O)s2)ccc1O", "inhibition": "26.6% (inactive)"}
{"smiles": "CC(=O)Nc1sc(N/N=C\\c2ccccc2)nc1-c1cccs1", "inhibition": "21% (inactive)"}
{"smiles": "OCCN(CCO)c1ccc(C(c2ccc(Cl)cc2)c2ccc(N(CCO)CCO)cc2Cl)c(Cl)c1", "inhibition": "2.12% (inactive)"}
{"smiles": "COC(=O)c1c(-c2ccccc2)noc1-c1ccccc1", "inhibition": "8.1% (inactive)"}
{"smiles": "O=C(c1cccc(S(=O)(=O)N2CCOCC2)c1)N1CCCCCC1", "inhibition": "0.39% (inactive)"}
{"smiles": "Cc1ccc(NC(=O)CN2CCc3cc4c(cc3C2C)OCCCO4)cc1", "note": "(centres undefined)", "inhibition": "8.62% (inactive)"}
{"smiles": "CN1C(C(=O)Nc2ccc(OC(F)(F)F)cc2)=CC(c2ccco2)=NS1(=O)=O", "inhibition": "8.59% (inactive)"}
{"smiles": "COC(=O)c1sc2cc([N+](=O)[O-])cc(SCC(C)C)c2c1N", "inhibition": "10.4% (inactive)"}
{"smiles": "COc1cc(Cl)cc(C#N)c1OCC(=O)O", "inhibition": "-0.11% (inactive)"}
{"smiles": "Cc1c(N=NC2=C(O)CCCC2=O)c(=O)n(-c2ccccc2)n1C", "inhibition": "-2.74% (inactive)"}
{"smiles": "Cc1c(NCc2ccccc2O)c(=O)n(-c2ccccc2)n1C", "inhibition": "29% (inactive)"}
{"smiles": "CC1=CC(=Nc2c(C)n(C)n(-c3ccccc3)c2=O)C=C(C)C1=O", "inhibition": "2.58% (inactive)"}
{"smiles": "CCC(C)C1=CC(=Nc2c(C)n(C)n(-c3ccccc3)c2=O)C=C(C(C)CC)C1=O", "note": "(centres undefined)", "inhibition": "4.02% (inactive)"}
{"smiles": "CC(=O)/C(N=Nc1c(C)n(C)n(-c2ccccc2)c1=O)=C(\\C)O", "inhibition": "1.99% (inactive)"}
{"smiles": "Cc1c(N=Nc2ccc(O)cc2)c(=O)n(-c2ccccc2)n1C", "inhibition": "28% (inactive)"}
{"smiles": "Cc1c(N=NC2=C(O)CC(C)(C)CC2=O)c(=O)n(-c2ccccc2)n1C", "inhibition": "4.32% (inactive)"}
{"smiles": "Cc1[nH]c2ccccc2c1N=Nc1c(C)n(C)n(-c2ccccc2)c1=O", "inhibition": "6.57% (inactive)"}
{"smiles": "CCNC(=O)c1c(NC(=O)C2COc3ccccc3O2)sc2c1CCCC2", "note": "(centres undefined)", "inhibition": "-3.17% (inactive)"}
{"smiles": "COc1ccc(/C=N/NC(=O)CNc2c(Br)cc(C)cc2Br)c(C(=O)O)c1OC", "inhibition": "-1.95% (inactive)"}
{"smiles": "Cc1nc(-c2nc(-c3c(C(=O)NNC(=O)Nc4cccc(Cl)c4)noc3C)cs2)cs1", "inhibition": "8.51% (inactive)"}
{"smiles": "Cc1ccc(C(=O)OCC(=O)N2CC(C)CC(C)C2)cc1S(=O)(=O)N1CCOCC1", "note": "(centres undefined)", "inhibition": "-0.25% (inactive)"}
{"smiles": "COc1ccc(N(C(C)C(=O)Nc2ccc(S(=O)(=O)N3CCOCC3)cc2)S(C)(=O)=O)cc1", "note": "(centres undefined)", "inhibition": "22.9% (inactive)"}
{"smiles": "Cc1ccc(S(=O)(=O)NNC(=O)Nc2ccc([N+](=O)[O-])cc2)c(C)c1", "inhibition": "7.86% (inactive)"}
{"smiles": "NC(=O)COC(=O)CNC(=O)c1sc2ccccc2c1Cl", "inhibition": "4.69% (inactive)"}
{"smiles": "c1ccc2cc(OCCOCCOc3ccc4ccccc4c3)ccc2c1", "inhibition": "5.7% (inactive)"}
{"smiles": "CC1=NN(c2cccc(F)c2)C(=O)/C1=C/c1ccc(N(C)C)cc1", "inhibition": "8.44% (inactive)"}
{"smiles": "CCN(CC)c1ccc(/C=C2/C(=O)ON=C2C)cc1", "inhibition": "29.4% (inactive)"}
{"smiles": "Cc1oc2ccccc2c1CC(=O)NCCCN(C)C", "inhibition": "-4.93% (inactive)"}
{"smiles": "Cc1cc(C)n(C(=O)CNC(=O)c2ccccc2F)n1", "inhibition": "9.87% (inactive)"}
{"smiles": "Cc1ccccc1NN=Nc1nc2c([nH]1)c(=O)n(C)c(=O)n2C", "inhibition": "14.1% (inactive)"}
{"smiles": "Cc1ccc(NN=Nc2nc3c([nH]2)c(=O)n(C)c(=O)n3C)cc1", "inhibition": "9.3% (inactive)"}
